Here are results for 17 molecules from PubChem BioAssay (NCATS).

Experiment [1] is described as follows: qHTS to identify inhibitors of the type 1 interferon - major histocompatibility complex class I in skeletal muscle: primary screen against the NCATS Pharmaceutical Collection (AID 1347407).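 Further: luminescence of HiBiT knocked into endogenous HLA-B as interferon-induced MHC class I level.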 Summed up: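 Immortalized human myoblasts (C25cl48) with HiBiT knocked into endogenous HLA-B*08:01 were stimulated with 4.0 ng/ml IFN-beta and treated with compounds ([…] top 46 uM) for 24 hrs at 37 C. HiBiT lytic luminescence read.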

Experiment [2] can be described thus: qHTS to identify inhibitors of the type 1 interferon - major histocompatibility complex class I in skeletal muscle: primary screen against the NCATS Mechanism Interrogation Plate v5.0 (MIPE) Libary (AID 1347411). Further: nearly all actives have a fitted effect of over 65% in size. Summed up:
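Luminescence from HiBiT-tagged endogenous HLA-B*08:01 served as the MHC class I read-out. CRISPR-engineered C25cl48 human myoblasts received 4.0 ng/ml IFN-beta plus compound for 24 hrs, with an 11-point, 1:3 series topping at 46 uM final.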

A short description of experiment [3]: qHTS for inhibitors of adenylyl cyclases using a fission yeast platform: a pilot screen against the NCATS LOPAC library (AID 1347410). Summed up: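 S. pombe CHP2027 (AC9-GNAS-PDE4D2) carrying PKA-repressed fbp1-GFP, incubated 18 h at 30C in EMM with LOPAC compounds at up to 57 uM. GFP gain-of-signal read by laser scanning cytometry; DMSO negative control.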
On the technique in general: qHTS replaces the single test concentration by a dilution series.

Inconclusive results are not listed. A call without a number means that no potency is given here. The source made the active and inactive calls. The call rests on the fitted dose curve; in most records, active means well fitted curve in the direction sought with a large enough effect; inconclusive means small, poorly fitted or top-dose-only effect, or another doubt; inactive means no such curve, though single readings can be large; an effect the other way counts as inactive or inconclusive.

Regarding `Cc1cc(=O)oc2cc(O)ccc12`, the Potency result in experiment [1] and in experiment [2] was “inactive” in each case.

With `Cc1cc2cc3c(C)cc(=O)oc3c(C)c2o1`, the Potency entry in experiment [1] and in experiment [2] was “inactive” in each case.

For the molecule `c1ccc2[nH]c(-c3cscn3)nc2c1`, the Potency entry in experiment [1] and in experiment [2] was “inactive” in each case.

For the molecule `O=C(NC(Cc1cc(=O)[nH]c2ccccc12)C(=O)O)c1ccc(Cl)cc1` (configuration not stated), the Potency entry in experiment [1] and in experiment [2] was “inactive” each time.

For `CCCOc1ccc2nc(NC(=O)OC)[nH]c2c1`, in experiment [1], the Potency result was “inactive”.

In the case of `O=C(c1ccccc1)c1ccc2n1CCC2C(=O)O` (configuration not stated), the Potency entry in experiment [1] and in experiment [2] was “inactive” each time. Also, the molecule was classed as inactive in experiment [3].

Consider `O=C(O)c1cc(=O)c2c(OCC(O)COc3cccc4oc(C(=O)O)cc(=O)c34)cccc2o1`, for which the Potency entry in experiment [1] and in experiment [2] was “inactive” throughout.

For `O=C(O)CCNC(=O)c1ccc(N=Nc2ccc(O)c(C(=O)O)c2)cc1`, the Potency result in experiment [1] and in experiment [2] was “inactive” each time.

`CC1Cc2ccccc2N1NC(=O)c1ccc(Cl)c(S(N)(=O)=O)c1` (configuration not stated): the Potency entry in experiment [1] and in experiment [2] was “inactive” in each case.

For `O=C(NCCO[N+](=O)[O-])c1cccnc1`, the Potency result in experiment [1] and in experiment [2] was “inactive” each time.

Turning to `Cc1ccc(C(=O)c2cc(O)c(O)c([N+](=O)[O-])c2)cc1`, the Potency result in experiment [1] was “inactive”.

As to `CC(C)c1ccc2oc3nc(N)c(C(=O)O)cc3c(=O)c2c1`, the Potency entry in experiment [1] was “inactive”.

With `CCCc1cc(=O)[nH]c(=S)[nH]1`, the Potency result in experiment [1] and in experiment [2] was “inactive” throughout.

As to `CN(C)C(=O)COC(=O)Cc1ccc(OC(=O)c2ccc(N=C(N)N)cc2)cc1`, the Potency entry in experiment [1] and in experiment [2] was “inactive” each time.

Take `CN1CCC(=C2c3ccccc3CCc3sccc32)CC1`: the Potency result in experiment [1] and in experiment [2] was “inactive” throughout.

With `Nc1cc(C(Cl)=C(Cl)Cl)c(S(N)(=O)=O)cc1S(N)(=O)=O`, the Potency entry in experiment [1] and in experiment [2] was “inactive” throughout.

With `CCCCN(CCCC)CCC(O)c1cc2c(Cl)cc(Cl)cc2c2cc(C(F)(F)F)ccc12` (configuration not stated), the Potency result in experiment [1] and in experiment [2] was “inactive” in each case.
